Source: article PMC5540273 (PLoS ONE, 2017)

Tests used:
Conditions in all cases: concentration: 1 μM, replicates: in singlicate; n = 1
HIPK3 = system: HIPK3
HIPK4 = system: HIPK4
HPK1 = system: HPK1
HUNK = system: HUNK
ICK = system: ICK
IGF1R = system: IGF1R
IKK-alpha = system: T1, IKK-alpha
T1 construct: gene CHUK

IKK-beta = system: T2, IKK-beta
T2 construct: gene IKBKB

IKK-epsilon = system: T3, IKK-epsilon
T3 construct: gene IKBKE

INSRR = system: INSRR
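Note: KINOMEscan kinase panel screen.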

O=C(Nc1ccc2c(c1)OCO2)NC1CCN(c2ccnc(NCc3ccc(F)cc3)n2)CC1 [GSK1379859]
%Inh (HIPK3): 9% | %Inh (HIPK4): 0% | %Inh (HPK1): 29% | %Inh (HUNK): 1% | %Inh (ICK): 0% | %Inh (IGF1R): 0% | %Inh (IKK-alpha): 0% | %Inh (IKK-beta): 0% | %Inh (IKK-epsilon): 11% | %Inh (INSRR): 0%

Cc1nc(N(C)[C@H]2CN(C(=O)CC#N)CC[C@H]2C)c2cc[nH]c2n1
%Inh (HIPK3): 9% | %Inh (HIPK4): 0% | %Inh (HPK1): 0% | %Inh (HUNK): 0% | %Inh (ICK): 0% | %Inh (IGF1R): 0% | %Inh (IKK-alpha): 0% | %Inh (IKK-beta): 5% | %Inh (IKK-epsilon): 0% | %Inh (INSRR): 0%

CCn1c(-c2ccoc2)nc2cnccc21 [SB-733887]
%Inh (HIPK3): 20% | %Inh (HIPK4): 0% | %Inh (HPK1): 35% | %Inh (HUNK): 0% | %Inh (ICK): 14% | %Inh (IGF1R): 0% | %Inh (IKK-alpha): 30% | %Inh (IKK-beta): 29% | %Inh (IKK-epsilon): 60% | %Inh (INSRR): 0%

COC(=O)c1c(-c2ccccc2)c2cc(Br)ccc2c(=O)n1Cc1ccc(NC(=O)CCC(=O)O)cc1
%Inh (HIPK3): 0% | %Inh (HIPK4): 0% | %Inh (HPK1): 0% | %Inh (HUNK): 0% | %Inh (ICK): 14% | %Inh (IGF1R): 0% | %Inh (IKK-alpha): 0% | %Inh (IKK-beta): 0% | %Inh (IKK-epsilon): 0% | %Inh (INSRR): 13%

COc1cc2ncn(-c3cc(OCCCc4ccccc4)c(C(N)=O)s3)c2cc1OC [GSK205189]
%Inh (HIPK3): 0% | %Inh (HIPK4): 60% | %Inh (HPK1): 28% | %Inh (HUNK): 0% | %Inh (ICK): 0% | %Inh (IGF1R): 13% | %Inh (IKK-alpha): 0% | %Inh (IKK-beta): 0% | %Inh (IKK-epsilon): 14% | %Inh (INSRR): 3%

CCC(=O)c1c(-c2ccccc2)c2cc(Cl)ccc2c(=O)n1Cc1ccc(C(=O)O)cc1
%Inh (HIPK3): 0% | %Inh (HIPK4): 0% | %Inh (HPK1): 0% | %Inh (HUNK): 0% | %Inh (ICK): 0% | %Inh (IGF1R): 0% | %Inh (IKK-alpha): 0% | %Inh (IKK-beta): 0% | %Inh (IKK-epsilon): 0% | %Inh (INSRR): 0%

Nc1nc(N)c2nc(-c3ccccc3)[nH]c2n1 [SKF-12778]
%Inh (HIPK3): 10% | %Inh (HIPK4): 13% | %Inh (HPK1): 57% | %Inh (HUNK): 11% | %Inh (ICK): 15% | %Inh (IGF1R): 15% | %Inh (IKK-alpha): 4% | %Inh (IKK-beta): 17% | %Inh (IKK-epsilon): 12% | %Inh (INSRR): 12%

COc1cc2ncn(-c3cc(OCc4ccncc4Br)c(C(N)=O)s3)c2cc1OC [GW854278]
%Inh (HIPK3): 15% | %Inh (HIPK4): 32% | %Inh (HPK1): 0% | %Inh (HUNK): 0% | %Inh (ICK): 5% | %Inh (IGF1R): 0% | %Inh (IKK-alpha): 6% | %Inh (IKK-beta): 3% | %Inh (IKK-epsilon): 0% | %Inh (INSRR): 7%

CCC(=O)c1c(-c2ccccc2)c2cc(Cl)ccc2c(=O)n1Cc1cc(S(C)(=O)=O)n(CC(N)=O)n1
%Inh (HIPK3): 0% | %Inh (HIPK4): 0% | %Inh (HPK1): 0% | %Inh (HUNK): 0% | %Inh (ICK): 0% | %Inh (IGF1R): 0% | %Inh (IKK-alpha): 0% | %Inh (IKK-beta): 0% | %Inh (IKK-epsilon): 0% | %Inh (INSRR): 0%

Cc1nn2c(=O)cc(N3CCOCC3)nc2n1Cc1cccc(Cl)c1Cl [GSK2342769]
%Inh (HIPK3): 38% | %Inh (HIPK4): 0% | %Inh (HPK1): 32% | %Inh (HUNK): 0% | %Inh (ICK): 2% | %Inh (IGF1R): 5% | %Inh (IKK-alpha): 19% | %Inh (IKK-beta): 18% | %Inh (IKK-epsilon): 5% | %Inh (INSRR): 0%

COc1ccc(CNC(=O)NC2CCN(c3ccnc(Nc4ccc(F)cc4)n3)C2)cc1 (stereo not drawn) [GSK1379706]
%Inh (HIPK3): 30% | %Inh (HIPK4): 8% | %Inh (HPK1): 49% | %Inh (HUNK): 0% | %Inh (ICK): 0% | %Inh (IGF1R): 13% | %Inh (IKK-alpha): 3% | %Inh (IKK-beta): 0% | %Inh (IKK-epsilon): 30% | %Inh (INSRR): 0%

Nc1nc(-c2ccccc2F)c(-c2ccnc3ccccc23)s1 [GW560459]
%Inh (HIPK3): 3% | %Inh (HIPK4): 0% | %Inh (HPK1): 7% | %Inh (HUNK): 12% | %Inh (ICK): 0% | %Inh (IGF1R): 20% | %Inh (IKK-alpha): 28% | %Inh (IKK-beta): 9% | %Inh (IKK-epsilon): 18% | %Inh (INSRR): 0%

CCS(=O)(=O)c1ccc(OC)c(Nc2ncc(-c3ccc(F)cc3)o2)c1.Cl [GW591947]
%Inh (HIPK3): 37% | %Inh (HIPK4): 0% | %Inh (HPK1): 17% | %Inh (HUNK): 22% | %Inh (ICK): 0% | %Inh (IGF1R): 20% | %Inh (IKK-alpha): 0% | %Inh (IKK-beta): 1% | %Inh (IKK-epsilon): 0% | %Inh (INSRR): 0%

Nc1ncnc2c1ncn2-c1cccc2ccccc12 [SKF-97184]
%Inh (HIPK3): 0% | %Inh (HIPK4): 7% | %Inh (HPK1): 2% | %Inh (HUNK): 45% | %Inh (ICK): 0% | %Inh (IGF1R): 0% | %Inh (IKK-alpha): 16% | %Inh (IKK-beta): 3% | %Inh (IKK-epsilon): 0% | %Inh (INSRR): 0%

Cc1ccc(Oc2ccc(Nc3ncnc4cc[nH]c34)cc2C)cn1
%Inh (HIPK3): 24% | %Inh (HIPK4): 0% | %Inh (HPK1): 0% | %Inh (HUNK): 4% | %Inh (ICK): 33% | %Inh (IGF1R): 0% | %Inh (IKK-alpha): 0% | %Inh (IKK-beta): 8% | %Inh (IKK-epsilon): 50% | %Inh (INSRR): 0%

COc1cc2ncn(-c3cc(OCc4ccc(S(C)(=O)=O)cc4)c(C(N)=O)s3)c2cc1OC [GW869979]
%Inh (HIPK3): 2% | %Inh (HIPK4): 26% | %Inh (HPK1): 10% | %Inh (HUNK): 2% | %Inh (ICK): 19% | %Inh (IGF1R): 6% | %Inh (IKK-alpha): 0% | %Inh (IKK-beta): 7% | %Inh (IKK-epsilon): 25% | %Inh (INSRR): 0%

CN(C)c1cc(-c2ccc3c(N)n[nH]c3c2)nc(N)n1 [GSK2219329]
%Inh (HIPK3): 17% | %Inh (HIPK4): 0% | %Inh (HPK1): 26% | %Inh (HUNK): 2% | %Inh (ICK): 4% | %Inh (IGF1R): 14% | %Inh (IKK-alpha): 0% | %Inh (IKK-beta): 0% | %Inh (IKK-epsilon): 40% | %Inh (INSRR): 0%

COc1cccc(-n2cnc3c(N)ncnc32)c1 [SKF-97416]
%Inh (HIPK3): 26% | %Inh (HIPK4): 13% | %Inh (HPK1): 0% | %Inh (HUNK): 16% | %Inh (ICK): 34% | %Inh (IGF1R): 0% | %Inh (IKK-alpha): 50% | %Inh (IKK-beta): 32% | %Inh (IKK-epsilon): 0% | %Inh (INSRR): 5%
